Experimental data reported in PubChem BioAssay (NCATS).
Values joined by “and” are separate entries in the source; they are usually repeats but may differ in a detail not shown here. Identical values can stand only once. Records with an inconclusive call do not appear. Active and inactive are the calls of the source. Calls follow the shape of the dose curve; as a rule, active = well fitted inhibition curve with a large enough effect; inconclusive = small, poorly fitted or top-dose-only effect; inactive = flat fitted curve, though single readings scatter.

Key:
TAB113 = experiment: qHTS profiling for inhibitors of Plasmodium falciparum proliferation (AID 504749); also: potency is read from the fitted curve at half-maximal effect; details: P. falciparum in erythrocytes, SYBR Green DNA, 72 h; series mostly up to 28.7 µM
In short: (§1)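 SYBR Green fluorescence (ex 485 nm, em 535 nm) reports parasite DNA after 72 h compound exposure of infected red cells at 0.3% parasitemia, 2.5% hematocrit; signal normalized to 0.29 uM artemisinin and vehicle wells.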

TAB165 = experiment: as above; details: P. falciparum in erythrocytes, SYBR Green DNA, 72 h; series mostly up to 28.7 µM
In short: as §1

CRL-7250 = normal cell line; experiment: Cytotoxic Profiling of Annotated Libraries Using Quantitative High-Throughput Screening (AID 1296008); details: Five cell lines viability, CellTiter-Glo ATP luminescence, 48-72 h; max response: stronger effect = lower value; also: potency is read from the fitted curve at half-maximal effect; as to max response: % is scaled to controls: 0 for no effect and ±100 for the full control effect
In short: (§2)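 Cells exposed to compounds for 48 or 72 hr at 37 degrees Celsius. Viability read as ATP-coupled luminescence with CellTiter-Glo after 10 min at room temperature.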

HEK293 = experiment: as above; details: Five cell lines viability, CellTiter-Glo ATP luminescence, 48-72 h; max response: stronger effect = lower value
In short: as §2

KB-3-1 = experiment: as above; details: Five cell lines viability, CellTiter-Glo ATP luminescence, 48-72 h; max response: stronger effect = lower value
In short: as §2

NIH3T3 = experiment: as above; details: Five cell lines viability, CellTiter-Glo ATP luminescence, 48-72 h; max response: stronger effect = lower value
In short: as §2

HEK293T = experiment: qHTS assay to identify novel small-molecules to repurpose for Merkel cell carcinoma treatment (AID 1296009); details: MCC and control cell lines, CellTiter-Glo viability, 72 h; at 44.8 µM (top of the series) unless noted
In short: (§3)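 CellTiter-Glo luminescence after 72 hr compound exposure at 37 degree celsius gave cell viability. Libraries NPC and MIPE were run as 8- and 11-point dose responses; RLUs normalized to DMSO (negative) and no-cell (cytotoxicity) controls.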

HaCat [1] = experiment: Cytotoxic Profiling of Annotated Libraries Using Quantitative High-Throughput Screening (AID 1296008); details: Five cell lines viability, CellTiter-Glo ATP luminescence, 48-72 h; max response: stronger effect = lower value; also: potency is read from the fitted curve at half-maximal effect; as to max response: % is scaled to controls: 0 for no effect and ±100 for the full control effect
In short: as §2

HACAT [2] = experiment: qHTS assay to identify novel small-molecules to repurpose for Merkel cell carcinoma treatment (AID 1296009); details: MCC and control cell lines, CellTiter-Glo viability, 72 h; at 44.8 µM (top of the series) unless noted
In short: as §3

W2 = experiment: qHTS profiling for inhibitors of Plasmodium falciparum proliferation (AID 504749); also: potency is read from the fitted curve at half-maximal effect; details: P. falciparum in erythrocytes, SYBR Green DNA, 72 h; series mostly up to 28.7 µM
In short: as §1
Also: nearly all actives have a fitted effect of over 60% in size.

CCN(CC)CCOC(=O)C1(c2ccccc2)CCCC1
inactive: Potency (TAB165) | max response (CRL-7250) -4.97% | outcome (HEK293) | max response (KB-3-1) 1.37% | max response (NIH3T3) 2.7% | outcome (HEK293T)
active: Potency (TAB113) 0.005 µM

Cc1cccc(C)c1NC(=O)CN1CCCCCC1
inactive: Potency (TAB113) | Potency (TAB165) | outcome (CRL-7250) | max response (HEK293) 2.2% | max response (KB-3-1) 2.19% | max response (NIH3T3) 1.11%

Cc1ccc2c(Br)cc(Br)c(O)c2n1
active: Potency (TAB113) 12.6 µM | Potency (TAB165) 6.31 µM | Potency (CRL-7250) 21.1 µM | Potency (HEK293) 8.41 µM
inactive: max response (KB-3-1) 8.29%

CCCCOC(=O)CC(CC(=O)OCCCC)(OC(C)=O)C(=O)OCCCC
inactive: max response (CRL-7250) -18.3% | outcome (HaCat [1]) | max response (KB-3-1) 0.604% | max response (NIH3T3) -2.35% | outcome (HACAT [2])

Cc1ccc(O)c([C@H](CCN(C(C)C)C(C)C)c2ccccc2)c1
active: Potency (TAB113) 3.98 µM | Potency (TAB165) 2.24 µM | Potency (W2) 0.849 µM
inactive: max response (CRL-7250) -4.37% | outcome (HaCat [1]) | max response (KB-3-1) -10.6% | max response (NIH3T3) -1.6% | outcome (HACAT [2])

NC(=O)n1c(O)c(C(=O)c2cccs2)c2cc(Cl)ccc21
inactive: Potency (TAB113) | Potency (TAB165) | max response (CRL-7250) 4.52% | outcome (HaCat [1]) | max response (KB-3-1) 2.04% | max response (NIH3T3) 0.218% | outcome (HACAT [2])

COc1ccccc1N1CCN(CCCCNC(=O)c2ccc(-c3ccc(C(C)=O)cc3)cc2)CC1
inactive: Potency (TAB113) | Potency (TAB165) | Potency (W2) | max response (CRL-7250) -9.94% | outcome (HaCat [1]) | max response (KB-3-1) -4.38% | max response (NIH3T3) -11% | outcome (HACAT [2])

OCCOCCN1CCN(C2=Nc3ccccc3Sc3ccccc32)CC1
active: Potency (W2) 4.26 µM
inactive: Potency (TAB113) | Potency (TAB165) | max response (CRL-7250) -6.31% | outcome (HaCat [1]) | max response (KB-3-1) -2.1% | max response (NIH3T3) -7.78% | outcome (HACAT [2])

O=C(CCN1CCN2CCCC2C1)N1c2ccccc2Sc2ccc(Cl)cc21 (stereo unspecified)
active: Potency (W2) 3.01 µM
inactive: Potency (TAB113) | max response (CRL-7250) -7.08% | outcome (HaCat [1]) | max response (KB-3-1) 7.31% | max response (NIH3T3) 3.25% | outcome (HACAT [2]) inactive [at 17.4 µM]

N/C(=N\N=C\c1ccc(Cl)cc1)N/N=C/c1ccc(Cl)cc1
inactive: outcome (CRL-7250) | outcome (HaCat [1]) | max response (KB-3-1) 13.1% | max response (NIH3T3) -19% | outcome (HACAT [2])
active: Potency (TAB165) 3.98 µM

CN1CCC(OC(c2ccccc2)c2ccccc2)CC1
active: Potency (W2) 3.22 µM
inactive: outcome (CRL-7250) | max response (HEK293) -17.7% | outcome (NIH3T3)

CCCCC(CC)CN1CN(CC(CC)CCCC)CC(C)(N)C1 (stereo unspecified)
inactive: max response (CRL-7250) -21.5% | max response (HaCat [1]) -10.2% | max response (KB-3-1) -12.3% | max response (NIH3T3) -12.8%

CCN(CC)CCOc1ccc2c(c1)C(=O)c1cc(OCCN(CC)CC)ccc1-2
active: Potency (TAB113) 11.2 µM | Potency (W2) 13.5 µM | Potency (CRL-7250) 23.7 µM | Potency (HEK293) 7.5 µM

CCN(CC)CCNc1ccc(CO)c2sc3ccccc3c(=O)c12
active: Potency (TAB113) 1.12 µM | Potency (TAB165) 0.794 µM | Potency (W2) 0.675 µM | Potency (CRL-7250) 18.8 µM | Potency (HEK293) 7.5 µM | Potency (NIH3T3) 23.7 µM

CC[N+](C)(CC)CCOC(=O)C(O)(c1ccccc1)C1CCCCC1 (stereo unspecified)
inactive: Potency (TAB113) | Potency (TAB165) | max response (CRL-7250) -11.2% | outcome (HaCat [1]) | max response (KB-3-1) 5.15% | max response (NIH3T3) -5.74% | outcome (HACAT [2])

O=C(CCCN1CC=C(n2c(=O)[nH]c3ccccc32)CC1)c1ccc(F)cc1
inactive: max response (CRL-7250) -30.7% | max response (HaCat [1]) -9.03% and -18.9% | max response (KB-3-1) 3.95% and 1.87% | max response (NIH3T3) -10.6%

CCN(CC)CCOC(=O)C(Cc1cccc2ccccc12)CC1CCCO1 (stereo unspecified)
inactive: max response (CRL-7250) -0.146% | outcome (HaCat [1]) | max response (KB-3-1) 13.9% | max response (NIH3T3) 3.27% | outcome (HACAT [2])

C#C[C@]1(O)CC[C@H]2[C@@H]3[C@H](C)CC4=C(CCC(=O)C4)[C@H]3CC[C@@]21C
inactive: max response (CRL-7250) -3.96% | outcome (HaCat [1]) | max response (KB-3-1) -4.12% | max response (NIH3T3) -7.98% | outcome (HACAT [2])

NC(N)=NN=C(/C=C/c1ccc([N+](=O)[O-])o1)/C=C/c1ccc([N+](=O)[O-])o1
active: Potency (TAB165) 7.94 µM | Potency (W2) 2.39 µM | Potency (CRL-7250) 5.96 µM | Potency (HEK293) 4.73 µM | Potency (NIH3T3) 6.68 µM

CCN1CCCC(OC(=O)C(c2ccccc2)c2ccccc2)C1 (stereo unspecified)
inactive: outcome (CRL-7250) | max response (HaCat [1]) -8.51% | max response (KB-3-1) -9.59% | max response (NIH3T3) 2.04%

CC1CCc2c(N3CCC(O)CC3)c(F)cc3c(=O)c(C(=O)O)cn1c23 (stereo unspecified)
inactive: max response (CRL-7250) -8.92% | max response (HaCat [1]) -5.2% | max response (KB-3-1) 15% | max response (NIH3T3) -20%

O=C1OC(CN2CCOCC2)CN1/N=C/c1ccc([N+](=O)[O-])o1 (stereo unspecified)
inactive: outcome (CRL-7250) | max response (HaCat [1]) 2.11% | max response (KB-3-1) 2.54% | max response (NIH3T3) -5.18%

CC(C)NCC(O)c1ccc2ccccc2c1 (stereo unspecified)
inactive: max response (CRL-7250) 3.16% | outcome (HaCat [1]) | max response (KB-3-1) -2.59% | outcome (NIH3T3) | outcome (HACAT [2])
active: Potency (TAB113) 4.47 µM | Potency (TAB165) 10 µM | Potency (W2) 1.9 µM

CCc1cc(Cl)c(OC)c(C(=O)NC[C@@H]2CCCN2CC)c1O
inactive: max response (CRL-7250) 3.41% | outcome (HaCat [1]) | max response (KB-3-1) -11.4% and -0.677% and -21.5% | max response (NIH3T3) 4.04% | outcome (HACAT [2])
